Data reported in PubChem BioAssay (EPA / NIEHS).
The source made the active and inactive calls. The calls were made as follows: active = hit-call score of the fitted dose curve at least 0.9, where 1 is the maximum; inactive = score below 0.9.

Assays:
[1] = target: CCAAT/enhancer-binding protein beta (Homo sapiens) (UniProt P17676); experiment: ATG_C_EBP_CIS: Attagene CIS-FACTORIAL HepG2 Assay for human CCAAT/Enhancer Binding Protein (C/EBP) beta (AID 2282927); conditions: HepG2 Attagene cis-factorial transcription factor reporter; actives raise or lower the signal
How it was run: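 Endogenous transcription factor activity in human liver HepG2 cells is inferred from induction of a CEBPB-linked reporter mRNA. Exposure lasts 24 h; activity is fitted in both directions relative to DMSO.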

[2] = ATG_CMV_CIS: Attagene CIS-FACTORIAL HepG2 Assay for human CMV (Internal Marker) (AID 2282928); conditions: HepG2 CMV promoter reporter, transcription factor profiling; actives raise or lower the signal;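 also: endpoint acts as a background internal control marker rather than a target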
How it was run: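 HepG2 cells transiently transfected with multiple cis-regulated reporter units; 24 h compound exposure. Reporter mRNA quantified by RT-PCR, 6-FAM primer-extension labeling, HpaI digestion and capillary electrophoresis; bidirectional fitting against DMSO baseline.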

[3] = ATG_DR4_LXR_CIS: Attagene CIS-FACTORIAL HepG2 Assay for human Liver X Receptor (LXR), DR4 submotif (AID 2282929); conditions: HepG2 Attagene DR4 cis-reporter, mRNA transcription; actives raise or lower the signal
How it was run: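 DR4 cis-reporter in HepG2, 24 h exposure. Detection: RT-PCR, 6-FAM labelling, CE fragment analysis. Endpoint fitted bidirectionally, DMSO = baseline.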

[4] = target: Aryl hydrocarbon receptor (Homo sapiens) (UniProt P35869); experiment: ATG_Ahr_CIS: Attagene CIS-FACTORIAL HepG2 Assay for human Aryl Hydrocarbon Receptor (Ahr) (AID 2282930); conditions: HepG2 AhR cis-factorial reporter transcription; actives raise or lower the signal
How it was run: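 Transient MRTU transfection of HepG2 → 24 h compound exposure → total RNA, oligo(dT) RT → PCR, 6-FAM extension, HpaI cut → CE fluorescence. DMSO = baseline; bidirectional curve fit.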

[5] = ATG_AP_1_CIS: Attagene CIS-FACTORIAL HepG2 Assay for human Activator Protein 1 (AP-1) (AID 2282931); conditions: HepG2 Attagene cis-factorial AP-1 reporter mRNA; actives raise or lower the signal
How it was run: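 Cis-regulated reporter units transiently expressed in HepG2 report endogenous transcription-factor activity. Signal: reporter mRNA at 24 h, via RT-PCR and fluorescent capillary electrophoresis. Endpoint derived by bidirectional fitting, DMSO as negative control.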

[6] = ATG_AP_2_CIS: Attagene CIS-FACTORIAL HepG2 Assay for human Activator Protein 2 (AP-2) (AID 2282932); conditions: HepG2 AP-2 cis-reporter, Attagene transcription factor profiling; actives raise or lower the signal
How it was run: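 HepG2, transient MRTU transfection, cis-regulated reporters; 24 h compound exposure; RNA isolated, RT-PCR, 6-FAM labelling, HpaI digest, CE fluorescence. DMSO = negative control/baseline, bidirectional fit.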

[7] = ATG_BRE_CIS: Attagene CIS-FACTORIAL HepG2 Assay for human Bone Morphogenetic Protein (BMP) Response Element (BRE) (AID 2282933); conditions: HepG2 BMP response element reporter, Attagene transcription factor profiling; actives raise or lower the signal
How it was run: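 Read-out: reporter mRNA induction quantified by RT-PCR and capillary electrophoresis after 24 h chemical exposure of transfected HepG2 cells. Endogenous factor activity on the BMP response element; gain or loss fitted against DMSO baseline.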

[8] = target: Retinoic acid receptor alpha (Homo sapiens) (UniProt P10276); experiment: ATG_DR5_RAR_CIS: Attagene CIS-FACTORIAL HepG2 Assay for human Retinoic Acid Receptor Alpha (RARE), DR5 submotif (AID 2282934); conditions: HepG2 Attagene cis-factorial RARE DR5 reporter, mRNA; actives raise or lower the signal;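 as to AC50: reporter responds to endogenous RAR alpha beta and gamma in HepG2 not RARA alone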
How it was run: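 Transient MRTU transfection of HepG2; 24 h compound treatment; TriZol RNA, oligo(dT) RT, PCR, FAM labelling, capillary electrophoresis. Bidirectional fit vs DMSO. Endogenous TF activity at DR5 RARE.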

[9] = target: Transcription factor E2F1 (Homo sapiens) (UniProt Q01094); experiment: ATG_E2F_CIS: Attagene CIS-FACTORIAL HepG2 Assay for human E2F Transcription Factor 1 (AID 2282935); conditions: HepG2 Attagene cis-reporter, E2F reporter RNA transcripts; actives raise or lower the signal
How it was run: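 Cis-element reporter mRNA induction in transiently transfected HepG2, 24 h exposure. Activity fitted in both directions relative to DMSO negative control.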

Measured: AC50

Aryl hydrocarbon receptor (Homo sapiens), sequence (P35869 whole entry, looked up): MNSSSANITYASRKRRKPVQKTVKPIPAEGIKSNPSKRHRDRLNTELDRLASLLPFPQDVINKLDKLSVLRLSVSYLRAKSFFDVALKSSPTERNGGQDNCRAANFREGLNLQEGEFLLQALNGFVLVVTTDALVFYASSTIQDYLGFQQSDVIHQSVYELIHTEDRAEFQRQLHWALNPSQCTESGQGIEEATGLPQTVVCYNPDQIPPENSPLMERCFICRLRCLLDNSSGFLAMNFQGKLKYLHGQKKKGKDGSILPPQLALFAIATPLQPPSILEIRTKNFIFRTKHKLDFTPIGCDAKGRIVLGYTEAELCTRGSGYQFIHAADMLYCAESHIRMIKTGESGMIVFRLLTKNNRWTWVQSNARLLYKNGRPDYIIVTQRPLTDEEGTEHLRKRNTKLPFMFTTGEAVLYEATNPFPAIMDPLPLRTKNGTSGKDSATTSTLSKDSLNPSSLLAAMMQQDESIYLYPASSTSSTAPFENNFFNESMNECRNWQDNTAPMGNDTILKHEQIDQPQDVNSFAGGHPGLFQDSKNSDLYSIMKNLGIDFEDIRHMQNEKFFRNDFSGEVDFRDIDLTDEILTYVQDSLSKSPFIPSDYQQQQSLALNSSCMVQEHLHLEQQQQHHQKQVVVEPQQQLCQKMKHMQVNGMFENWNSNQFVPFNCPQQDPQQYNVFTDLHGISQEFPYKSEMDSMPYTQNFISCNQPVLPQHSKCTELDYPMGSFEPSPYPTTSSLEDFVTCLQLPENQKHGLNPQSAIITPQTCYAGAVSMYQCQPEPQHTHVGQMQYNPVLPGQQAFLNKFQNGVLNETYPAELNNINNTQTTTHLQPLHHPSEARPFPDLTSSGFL
CCAAT/enhancer-binding protein beta (Homo sapiens), sequence (P17676 whole entry, looked up): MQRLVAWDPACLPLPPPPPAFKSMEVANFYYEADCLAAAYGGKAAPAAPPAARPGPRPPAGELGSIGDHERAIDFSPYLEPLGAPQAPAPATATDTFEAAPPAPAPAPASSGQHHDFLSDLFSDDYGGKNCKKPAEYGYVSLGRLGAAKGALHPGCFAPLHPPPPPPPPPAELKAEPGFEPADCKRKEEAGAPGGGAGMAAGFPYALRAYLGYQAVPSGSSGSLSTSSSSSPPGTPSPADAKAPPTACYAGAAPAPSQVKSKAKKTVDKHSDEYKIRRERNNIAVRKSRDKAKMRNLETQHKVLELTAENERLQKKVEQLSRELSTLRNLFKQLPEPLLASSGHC
Retinoic acid receptor alpha (Homo sapiens), sequence (P10276 whole entry, looked up): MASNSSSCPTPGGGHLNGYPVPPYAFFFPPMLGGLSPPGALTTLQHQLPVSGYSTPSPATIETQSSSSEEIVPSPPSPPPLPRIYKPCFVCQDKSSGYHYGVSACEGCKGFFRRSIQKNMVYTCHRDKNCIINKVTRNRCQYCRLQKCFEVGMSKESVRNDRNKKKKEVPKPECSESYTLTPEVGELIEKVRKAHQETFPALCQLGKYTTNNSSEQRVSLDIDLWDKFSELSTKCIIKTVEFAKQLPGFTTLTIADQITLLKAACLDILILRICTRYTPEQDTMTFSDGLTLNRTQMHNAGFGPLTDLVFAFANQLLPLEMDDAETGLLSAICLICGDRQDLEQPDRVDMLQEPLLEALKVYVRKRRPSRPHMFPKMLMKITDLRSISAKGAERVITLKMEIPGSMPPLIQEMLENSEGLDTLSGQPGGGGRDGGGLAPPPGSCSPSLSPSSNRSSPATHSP
Transcription factor E2F1 (Homo sapiens), sequence (Q01094 whole entry, looked up): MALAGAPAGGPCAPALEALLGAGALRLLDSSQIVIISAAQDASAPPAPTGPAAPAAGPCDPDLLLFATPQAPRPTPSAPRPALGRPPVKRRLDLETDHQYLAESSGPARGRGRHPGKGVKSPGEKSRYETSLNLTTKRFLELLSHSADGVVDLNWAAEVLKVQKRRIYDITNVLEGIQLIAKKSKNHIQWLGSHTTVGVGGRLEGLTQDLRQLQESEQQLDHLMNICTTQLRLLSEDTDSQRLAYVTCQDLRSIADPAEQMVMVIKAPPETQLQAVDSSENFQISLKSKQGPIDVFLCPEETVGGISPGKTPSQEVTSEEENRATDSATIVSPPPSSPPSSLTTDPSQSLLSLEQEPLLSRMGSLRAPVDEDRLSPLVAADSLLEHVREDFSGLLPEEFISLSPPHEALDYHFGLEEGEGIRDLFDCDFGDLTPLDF

C=C(C)c1cccc(C(C)(C)N=C=O)c1
active: [4] 100 µM
not listed: [9]
inactive: all other assays above

CC(C)(C)C(=O)C=Cc1ccc(Cl)cc1
active: [1] 26.5 µM | [3] 17.2 µM | [5] 26 µM | [6] 169 µM | [7] 12.3 µM
inactive: [2] | [4] | [8]

O=C(Nc1cccc(C(F)(F)F)c1)c1cc(Br)cc(Br)c1O
active: [2] 160 µM | [3] 38.3 µM | [6] 5.76 µM | [7] 1.08 µM
inactive: [4] | [5] | [8] | [9]

CC=CC(F)(F)C(F)(F)C(F)(F)F
not listed: [8]
inactive: all other assays above

CC(C)C(=O)C(C)C
active: [5] 66.5 µM
inactive: all other assays above

C=C[Si](C)(C)O[Si](C)(C)C=C
active: [4] 100 µM
inactive: all other assays above

CCOC(=O)c1ccccc1C(=C1C=C(Br)C(=O)C(Br)=C1)c1cc(Br)c(O)c(Br)c1
inactive: [9]
active: [2] 53.7 µM | [3] 21.5 µM | [4] 26.2 µM | [5] 51.7 µM | [6] 49.9 µM | [7] 109 µM | [8] 21.3 µM

CC1=CC[C@H](C(C)C)C=C1
not listed: [6] | [8]
inactive: all other assays above

CCCCOCCOC(=O)COc1nc(Cl)c(Cl)cc1Cl
not listed: [8]
inactive: all other assays above

C=C(C)C(=O)OCC(C)C
not listed: [5]
inactive: all other assays above

O=c1c2ccccc2oc2ccccc12
inactive: all assays above

CCN(CC#N)c1cccc(C)c1
not listed: [8]
inactive: all other assays above

C=CCCCCCCCCC(=O)OCCCC
inactive: all assays above

OC1CCCC1
not listed: [8]
inactive: all other assays above

CCO[Si](C)(OCC)OCC
inactive: all assays above

Cn1c(=O)[nH]c2ncn(C)c2c1=O
not listed: [6] | [8]
inactive: all other assays above

O=C1CCCC1
not listed: [9]
inactive: all other assays above

O=C1Nc2ccccc2C1(c1ccc(O)cc1)c1ccc(O)cc1
active: [2] 136 µM | [3] 36.7 µM | [4] 166 µM | [5] 162 µM | [6] 44.8 µM
inactive: [1] | [7] | [8] | [9]

Cc1ccc(C2OC[C@@H]3OC(c4ccc(C)cc4)O[C@H]([C@H](O)CO)[C@@H]3O2)cc1 (stereo not given in full)
active: [5] 142 µM
inactive: all other assays above

O=C(c1ccccc1)c1ccc(O)c(O)c1O
active: [4] 84.4 µM
not listed: [2]
inactive: all other assays above
